Where a chain is given by its changes, count along the chain named. The full ranking holds about 24,000 sequences; the median of “enrichment r” is about 0.99, and the highest 2% start at about 3.7. The sample holds the highest values, similar sequences and a random draw of the others, so the mix is not that of the screen.
T1: UNK ZnF1-3 (human, UniProt Q9C0B0 31-174)
T1 sequence: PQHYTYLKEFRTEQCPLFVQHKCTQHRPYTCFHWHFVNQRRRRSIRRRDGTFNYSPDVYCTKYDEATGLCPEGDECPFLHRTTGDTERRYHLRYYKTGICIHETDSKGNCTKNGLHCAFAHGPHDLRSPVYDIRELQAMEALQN

B1: chr14:35505469:35505470:+_ENSMUSG00000041408_ENSMUST00000048263|mus_hu|motif|central (ssRNA)
RNA: GGGAGUUCUACAGUCCGACGAUCCUGUAUGGUAACAUUACAAACUGACAAGCAAGAUGGAUGUAAAACAGUGUAAUCUCGGGUCCGUCCAACUGUCCCUCUAAAACUGGUCCCACAACUUACACCCCCUUUCUUUGCCUGAUUCAACAGAGGAUUGAGCAUCA
B2: chr6:72561926:72561927:-_ENSMUSG00000056429_ENSMUST00000070524|mus_mus|motif|central (ssRNA)
RNA: GGGAGUUCUACAGUCCGACGAUCGUAAAUAAAACAUCACCAGAGGAGAGUGUCAUCAAAGUGCCGGUGCAAAACCUGAAGCGGUCCCAUCUCUGCCAGCCCAGACUUGCCACCAAACCCCAGAGGAGGUCACAGUCUUUUCAUCAACAGAGGAUUGAGCAUCA
B3: 26295160_26295280_2512_CDS_ENSMUSG00000026924_ENSMUST00000091252|mouse|control|control (ssRNA)
RNA: GGGAGUUCUACAGUCCGACGAUCUCCCUUUUCUGGAUGAUGAACAACCUCUGAAGGUUUUGGUUUUACAGGAACAUAAAGUGCAGGGGCAGCAGGGGCUAGAAGGACAUUGCCACCAAAAUCUGGCAGCUCAUUUUGUGCCCACAACAGAGGAUUGAGCAUCA
B4: chr2:153237265:153237266:-_ENSMUSG00000061411_ENSMUST00000109784|mus_mus|mus_mus_mus_hu_False|8_58 (ssRNA)
RNA: GGGAGUUCUACAGUCCGACGAUCAAAAAAAAAAAAAAAAAAGUGUCCUUGUGCCCAAAGUCUCAGGUGCUUGGAGUGCAGCUAGAAACAGCUCUUUUGGAUCCCACCUCUUUCAAAAACAAAAUGUCCAACUGGUGGAGGCAGCAACAGAGGAUUGAGCAUCA
B5: 130210676_130211900_346_CDS_ENSG00000197958_ENST00000361436|human|control|control (ssRNA)
RNA: GGGAGUUCUACAGUCCGACGAUCAAAAGUGAUAUUCCCACUGUGUUUAAUGUUUUUCUGUUUCUUUCUGUCUCUUGGUGGUUCCUUGAGGGCUUUGAUGAUCAGGGCAGAGGCAGAAGGCACCACCUCAAUCUGGGCCUGUCUCAACAGAGGAUUGAGCAUCA
B6: chr2:153237265:153237266:-_ENSMUSG00000061411_ENSMUST00000109784|mus_mus|mus_mus_mus_hu_False|1_8 (ssRNA)
RNA: B4 RNA with C78U, A79G, G137A, A138G, G140C, C141A, A142G
B7: chr2:153237265:153237266:-_ENSMUSG00000061411_ENSMUST00000109784|mus_mus|mus_mus_mus_hu_False|8_78 (ssRNA)
RNA: B4 RNA with G66A, C78U, A79G
B8: chr2:153237265:153237266:-_ENSMUSG00000061411_ENSMUST00000109784|mus_mus|mus_mus_mus_hu_False|8_28 (ssRNA)
RNA: B4 RNA with C78U, A79G, A115G
B9: chr8:80553714:80553715:+_ENSG00000104435_ENST00000220876|hu_mus|FALSE|FALSE (ssRNA)
RNA: GGGAGUUCUACAGUCCGACGAUCAGCCUCCAGCUUUUUCUGAAUCUCCUCCAGAGACAGGUCUUUCUUCUUUGGAGAAGCUAGAGUUCGUGGAGCUUCUGAGAUGGGAGAUGGUGGCUUCAAGAUCAGCUCAAAAGCCUGGCCCAACAGAGGAUUGAGCAUCA
B10: 1003750_1005305_5821_CDS_ENSG00000060237_ENST00000535572|human|control|control (ssRNA)
RNA: GGGAGUUCUACAGUCCGACGAUCAUGAACAGACUUUGCAUCUUCUGACUUAUUUUUACCCUCUUUCUGGGCACCGUCUGCUGCAACAGAAACCUGAAAUCGUCCCAUCUUAAAAACACCAGCUCCUGAACUAGUUGCUAGGACCAACAGAGGAUUGAGCAUCA
B11: 9430860_9430980_9933_3pUTR_ENSMUSG00000040209_ENSMUST00000041124|mouse|control|control (ssRNA)
RNA: GGGAGUUCUACAGUCCGACGAUCUUUAAAAAGAACCAACUACUAUUUGACUCUAACCCAAUCCUUCAGUAUCUGGUAUGCGCUUUGUUUUUUCCCUUGCUAACACUAGGCCCUUUCUGUGCACUGCCAGCCAAGCACAGGCAGCAACAGAGGAUUGAGCAUCA
B12: 93812015_93812135_631_5pUTR_ENSG00000117505_ENST00000370272|human|control|control (ssRNA)
RNA: GGGAGUUCUACAGUCCGACGAUCGAUUUCUCAAAAAGUCGCCCUCGGAGAGUGAUCCCGGGGGGUGCUUUGCGAAGAGGGUGCAGAAAAUGAACGGAGGAGCAGCUGGCUUGAGGGCUGGGAACACUCGCGUGUGUGAGAGAUCAACAGAGGAUUGAGCAUCA
B13: chr5:128448638:128448639:+_ENSG00000066583_ENST00000173527|hu_mus|hu_hu_hu_mus_False|28_28 (ssRNA)
RNA: GGGAGUUCUACAGUCCGACGAUCGGCACUCGCCUUAAUUAGGUUCUGAAUUUCCUUGAACUUCGGGUGGUCUUUGUCAGCCACCAGCUGUAGGAGGACAGCCUCACUCGUGGUCACGAUGAUCCCAGUGCGGGCAAGACGCUCCAACAGAGGAUUGAGCAUCA
B14: chr6:48548902:48548903:+_ENSMUSG00000052751_ENSMUST00000163452|mus_mus|FALSE|FALSE (ssRNA)
RNA: GGGAGUUCUACAGUCCGACGAUCAAGGAACAAAACAAGACCCAGUAGGCAGAAGUCAUAGGAAAGCAGAAUCCAAUCACUAUAAGUAAGAAAUGUCUAACAAUUAGACUCGCCCUACGAUAGAAGUAGUGCCUUCUGGAGGUACAACAGAGGAUUGAGCAUCA
B15: chr10:60895279:60895280:-_ENSMUSG00000020091_ENSMUST00000020288|mus_mus|FALSE|FALSE (ssRNA)
RNA: GGGAGUUCUACAGUCCGACGAUCACUGGAAGAUGUUUUGUUAAAAAAGUUGUAGUUCAAAAUUGUACUGAAAACUUAUCUAAAAAUAGGUCUGUAGUCAUCUUAAAAAUAAAAGGUCUCUCCUCUGAUAAGGAGAGACUGAUACAACAGAGGAUUGAGCAUCA
B16: chr15:12740188:12740189:-_ENSMUSG00000022195_ENSMUST00000057256|mus_hu|FALSE|FALSE (ssRNA)
RNA: GGGAGUUCUACAGUCCGACGAUCAUAAAUGAAGUAUGAAUGAAUCUCAUACAGCUCAACAGACCUGGGGGAAAAGUGAAGACAAACAAACAAACAAACAAAAAAAAAAACAAAACCCUAAAAAAUACUUAAGGAAGACAGAUACAACAGAGGAUUGAGCAUCA
B17: 176792147_176792267_4022_3pUTR_ENSG00000144320_ENST00000272748|human|control|control (ssRNA)
RNA: GGGAGUUCUACAGUCCGACGAUCACAUGAUAGGGAGUAAAAGGCAGAGGCCAGCUUCAGAUGGGGAGUUUGGGAAGGCAUCUCUCUGAGGAGGCAAAAUUUAAGCUGAAAUCUGAGGCAGGAAAGGGCAUGGUCAGAGAACUGCAACAGAGGAUUGAGCAUCA
B18: chr9:15453159:15453160:+_ENSG00000164975_ENST00000490969|hu_hu|FALSE|FALSE (ssRNA)
RNA: GGGAGUUCUACAGUCCGACGAUCAUGAUGCACAAGCCUUAUGUCAGUAAUGACAAUGACAUGUUCACAGUCUCCCUGAUGACAGUAUAAGUAAGGAAAACCCAGUUUAAUACACAAGUCAUUGAAGGUGAAAUCUUCCAUUCUCAACAGAGGAUUGAGCAUCA
B19: chr4:117881997:117881998:-_ENSMUSG00000033295_ENSMUST00000150096|mus_hu|FALSE|FALSE (ssRNA)
RNA: GGGAGUUCUACAGUCCGACGAUCCAGAAGUCAUACAAAAUAAGGAUCCAAAGUGAACUCAAGAAAAAAAAAAACAAAACAAAAUAAACCCCAACCCCUACAGUGGCCCAUUCUGCAGAUACGGAUUCGCGAAAGGAAAAAUCACAACAGAGGAUUGAGCAUCA
B20: chr2:47635579:47635580:+_ENSG00000095002_ENST00000543555|hu_hu|motif|central (ssRNA)
RNA: GGGAGUUCUACAGUCCGACGAUCACUCUAUACUGACGAACCAGAAGAAGAUCUUUUACAAAAGAUUCAAAAUUCAUUUUACGGAGCACAACACUCUGCAGAUUCUUUGCUCCUGCCGGCCCCAUGUACUUGAUCACCCCCUGGCAACAGAGGAUUGAGCAUCA
B21: chr4:103718443:103718444:-_ENSG00000109332_ENST00000394803|perfect_dup|FALSE|FALSE (ssRNA)
RNA: GGGAGUUCUACAGUCCGACGAUCAAAGCUGGAAGAACUUAAGUCUUCUCAGAUGAGCAUGUGAAUGAAUGGAGGGAGGUAAACAAAAAAUAAAAUUAAAAAAGAUGAGGUCUGAUAGGGGAGCAGCCGGAUAAGAAAAUCAAACAACAGAGGAUUGAGCAUCA
B22: 54500970_54501090_1431_3pUTR_ENSMUSG00000039156_ENSMUST00000071083|mouse|control|control (ssRNA)
RNA: GGGAGUUCUACAGUCCGACGAUCAGCUGCAUCUCAGCAUUUUGCCUCUUAAUAUUGUAGUACUGUACUUCAACUUCGUGUGUUAGCUGAAGCCAUUUCUGUAGUGCGUCAGGGACAGACCAGCUGCUUCUCAGUUCAAACUCCCAACAGAGGAUUGAGCAUCA

What follows are binders tested against T1, UNK ZnF1-3 (assay: nsRBNS (natural sequence RNA bind-n-seq); RBNS binding buffer (assumed for nsRBNS): 25 mM Tris pH 7.5, 150 mM KCl, 3 mM MgCl2, 0.01% Triton X-100, 500 ug/ml BSA, 20 U/ml SUPERase-In, 4 C; UNK is unkempt and MSI1 is Musashi-1; names of the RNAs are library labels; protein concentration not given here; high values mean tight binding).

Row | Binder | binding signal
1 | B1 | 1.1 enrichment R
2 | B2 | 3.38 enrichment R
3 | B3 | 1.58 enrichment R
4 | B4 | 3.36 enrichment R
5 | B5 | 0.682 enrichment R
6 | B6 | 4.46 enrichment R
7 | B7 | 4.8 enrichment R
8 | B8 | 3.73 enrichment R
9 | B9 | 0.56 enrichment R
10 | B10 | 1.34 enrichment R
11 | B11 | 0.957 enrichment R
12 | B12 | 1.73 enrichment R
13 | B13 | 0.734 enrichment R
14 | B14 | 2.2 enrichment R
15 | B15 | 0.617 enrichment R
16 | B16 | 6.86 enrichment R
17 | B17 | 3.56 enrichment R
18 | B18 | 1.02 enrichment R
19 | B19 | 7.45 enrichment R
20 | B20 | 1.41 enrichment R
21 | B21 | 21.1 enrichment R
22 | B22 | 1.01 enrichment R

Source: publication PMC12136788
